From the supplement of paper PMC3545927
Some of the results follow. The true hit rate is not given.

Biological target: furin, P09958
Assay: furin cleavage Z-score vs untreated control; higher = more cleavage, active = 3.5 or more, inactive = 1 or less, 8 variable residues between constant flanks
Procedure, shortened: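 Purified furin cleaved 8-mer peptides that were fused to a cDNA oligonucleotide and held on magnetic beads by their N-terminus. Each 0.01 ml reaction used a 1:10 enzyme:substrate ratio in 50 mM HEPES pH 7.5 with CaCl2 and NaCl and ran 7.5, 15 or 30 min. Released DNA was adapter-tagged by PCR and sequenced, and read counts gave abundance. The cleavage Z-score came from log counts against furin-free reactions, lowess-adjusted and scaled by median absolute deviation.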

Chain of furin, P09958 (P09958 whole entry): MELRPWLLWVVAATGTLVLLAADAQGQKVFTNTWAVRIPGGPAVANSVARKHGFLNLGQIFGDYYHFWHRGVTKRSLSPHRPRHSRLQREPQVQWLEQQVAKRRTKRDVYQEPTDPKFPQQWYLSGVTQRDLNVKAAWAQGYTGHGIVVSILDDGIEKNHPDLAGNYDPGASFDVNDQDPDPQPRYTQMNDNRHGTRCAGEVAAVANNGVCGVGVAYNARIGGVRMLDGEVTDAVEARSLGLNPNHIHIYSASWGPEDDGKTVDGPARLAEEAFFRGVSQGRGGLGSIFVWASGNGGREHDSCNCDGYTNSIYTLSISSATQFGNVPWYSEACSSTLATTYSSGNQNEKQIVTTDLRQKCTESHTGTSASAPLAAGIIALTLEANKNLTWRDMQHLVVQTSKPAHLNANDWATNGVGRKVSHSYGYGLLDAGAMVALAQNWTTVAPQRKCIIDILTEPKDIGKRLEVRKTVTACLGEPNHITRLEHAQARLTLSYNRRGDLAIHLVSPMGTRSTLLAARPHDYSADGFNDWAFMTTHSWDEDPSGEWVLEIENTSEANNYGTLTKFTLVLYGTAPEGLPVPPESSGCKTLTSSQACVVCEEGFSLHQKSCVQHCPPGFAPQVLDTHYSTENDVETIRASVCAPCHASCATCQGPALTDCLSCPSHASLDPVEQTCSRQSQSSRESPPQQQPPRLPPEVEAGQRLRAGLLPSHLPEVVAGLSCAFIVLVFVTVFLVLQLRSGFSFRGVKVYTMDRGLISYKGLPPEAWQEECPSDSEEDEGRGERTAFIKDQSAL

Sequence	furin cleavage Z-score (7.5 min)	furin cleavage Z-score (15 min)	furin cleavage Z-score (30 min)
CAEVVTSTWMAGNASASA [HC2246]	1.57	0.473 (inactive)	0.947 (inactive)
CAQSSRHRRAAGNASASA [FS-851]	13.1 (active)	12.7 (active)	10.3 (active)
CAVSSRKSRWAGNASASA [FS-1501]	3.21	3.75 (active)	5.97 (active)
CANSKRKSRPAGNASASA [FS-1145]	-2.35 (inactive)	0.946 (inactive)	-1.84 (inactive)
CAVSSRHRRAAGNASASA [FS-1106]	12.3 (active)	12.4 (active)	10.3 (active)
CAQSSRQPRPAGNASASA [FS-141]	-0.311 (inactive)	-0.656 (inactive)	-0.417 (inactive)
CAQWQVLPCSAGNASASA [HC496]	-0.675 (inactive)	0.494 (inactive)	0.276 (inactive)
CARTGVRTITAGNASASA [HC800]	-0.25 (inactive)	-0.718 (inactive)	-0.285 (inactive)
CARRGPRLGVAGNASASA [HC180]	-0.669 (inactive)	-0.347 (inactive)	-0.923 (inactive)
CAREKRELRQAGNASASA [FS-2657]	9.73 (active)	13.3 (active)	9.26 (active)
CAREKREKIKAGNASASA [FS-2208]	-0.771 (inactive)	-0.626 (inactive)	0.291 (inactive)
CAGRSRDLRGAGNASASA [FS-165]	-0.794 (inactive)	-0.817 (inactive)	-1.52 (inactive)
CAGRSRELRQAGNASASA [FS-166]	2.87	2.42	4.09 (active)
CAADPRVRRAAGNASASA [FS-1298]	10.1 (active)	8.47 (active)	8.31 (active)
CALIPRVRRAAGNASASA [FS-608]	9.17 (active)	10.3 (active)	8.48 (active)
CAADPRTWRSAGNASASA [FS-741]	-0.983 (inactive)	1.45	-0.478 (inactive)

Sequence	furin cleavage Z-score (7.5 min)	furin cleavage Z-score (15 min)	furin cleavage Z-score (30 min)
CALLQRVRRAAGNASASA [FS-1360]	3.77 (active)	3.58 (active)	3.76 (active)
CAENLVILNAAGNASASA [HC535]	-0.56 (inactive)	-1.45 (inactive)	0.00797 (inactive)
CAQKKRGGTAAGNASASA [WN2]	-0.625 (inactive)	-0.389 (inactive)	0.122 (inactive)
CAVNQRVRRAAGNASASA [FS-735]	10 (active)	8.42 (active)	8.51 (active)
CAADARVCSCAGNASASA [HC524]	0.17 (inactive)	-2.96 (inactive)	-3.71 (inactive)
CALLQRKKKLAGNASASA [FS-823]	0.0701 (inactive)	0.355 (inactive)	-0.31 (inactive)
CAAGVQEDAAAGNASASA [HC1534]	0.273 (inactive)	-0.401 (inactive)	-1.13 (inactive)
CAEKPCHRPSAGNASASA [HC2334]	-0.309 (inactive)	0.292 (inactive)	0.19 (inactive)
CADRMEECSQAGNASASA [HC1813]	0.635 (inactive)	-0.476 (inactive)	-0.0128 (inactive)
CARWPRSDPEAGNASASA [FS-1807]	2.83	2.73	4.21 (active)
CARSARSVARAGNASASA [FS-3075]	5.33 (active)	7.5 (active)	6.53 (active)
CARWNRFAMIAGNASASA [FS-2200]	0.704 (inactive)	-0.675 (inactive)	-0.478 (inactive)
CARSARSAPEAGNASASA [FS-2377]	7.91 (active)	9.89 (active)	6.92 (active)
CARSIKSVPEAGNASASA [FS-1927]	0.273 (inactive)	-0.944 (inactive)	0.475 (inactive)
CARTWRSVPEAGNASASA [FS-2528]	0.349 (inactive)	0.625 (inactive)	1.35
